Compound activity as filed in PubChem.
Most compounds without a hit are left out; they make up all but 19% or so of the library.
TGFb inhibitor – TGF-b pathway inhibition; HepG2 CAGA-GFP TGF-b/SMAD3 reporter, GFP fluorescence, 18 h; TGF-beta stimulated, 500 pg/mL final; Potency, µM (series often up to 46.1 µM), for inactives: at the highest dose activity, negative = inhibition, most hits filed as inhibitors; actives 1.2% (n = 410,000); note: potency is the fitted concentration of half-maximal effect; % is set by controls: 0 for no effect and ±100 for the full control effect; nearly all actives have a fitted effect of over 65% in size
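TGF-beta reporter screen: HEPG2 CAGA-GFP, 1% FBS, 500 pg/mL TGF-beta final, 18 h; per-cell GFP summed per well; curves fitted and categorized by class.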
HepG2 viability – kills HepG2 cells in TGF-b inhibitor counter-screen | HepG2 CAGA-GFP viability, ATP luminescence, 18 h | Potency, µM (doses to about 46.1 µM), for inactives: at the highest dose activity change, negative = cytotoxicity, actives largely listed as cytotoxic | actives 0.76% (n = 410,000); note: potency is the fitted concentration of half-maximal effect
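CellTiter-Glo luminescence gave cytotoxicity after 18 hours at 37 degrees C. The cells were HepG2 CAGA-GFP in 1% FBS DMEM, stimulated with 500 pg/mL TGF-beta after compound addition. %Activity was normalised to no-cell wells (complete cell-killing) and DMSO (no toxicity), and curves were fitted and classified.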
DT40 TDP1 no CPT – qHTS for Inhibitors of human tyrosyl-DNA phosphodiesterase 1 (TDP1): qHTS in cells in absence of CPT; actives 15% (n = 420,000); DT40 Tdp1-/- hTDP1 cells, no CPT, ATP luminescence, 48 h; Potency, µM (top dose mostly 46.2 µM), for the others: top-dose activity change, negative = growth inhibition, usual class: inhibitors; note: potency is the fitted concentration of half-maximal effect; % is set by controls: 0 for no effect and ±100 for the full control effect; nearly all actives have a fitted effect of over 55% in size
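Chicken DT40 Tdp1-/- cells complemented with human TDP1, screened without camptothecin (DMSO vehicle only), 400 cells/well. Compounds pin-transferred, cells incubated at 37 °C for at least 48 hr. Growth read as ATP-dependent luminescence (CellTiter-Glo, 30 min at RT).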
TDP1 block – blocks human tyrosyl-DNA phosphodiesterase 1; recombinant TDP1, AlphaScreen DNA substrate cleavage; Potency, µM (titrated, usually from 130 µM), without a hit: at the highest dose activity change, negative = inhibition, hits mostly inhibitors; actives 0.28% (n = 350,000); note: potency is the fitted concentration of half-maximal effect; % is set by controls: 0 for no effect and ±100 for the full control effect; nearly all actives have a fitted effect of over 40% in size
Target sequence (Q9NUW8 whole entry, looked up): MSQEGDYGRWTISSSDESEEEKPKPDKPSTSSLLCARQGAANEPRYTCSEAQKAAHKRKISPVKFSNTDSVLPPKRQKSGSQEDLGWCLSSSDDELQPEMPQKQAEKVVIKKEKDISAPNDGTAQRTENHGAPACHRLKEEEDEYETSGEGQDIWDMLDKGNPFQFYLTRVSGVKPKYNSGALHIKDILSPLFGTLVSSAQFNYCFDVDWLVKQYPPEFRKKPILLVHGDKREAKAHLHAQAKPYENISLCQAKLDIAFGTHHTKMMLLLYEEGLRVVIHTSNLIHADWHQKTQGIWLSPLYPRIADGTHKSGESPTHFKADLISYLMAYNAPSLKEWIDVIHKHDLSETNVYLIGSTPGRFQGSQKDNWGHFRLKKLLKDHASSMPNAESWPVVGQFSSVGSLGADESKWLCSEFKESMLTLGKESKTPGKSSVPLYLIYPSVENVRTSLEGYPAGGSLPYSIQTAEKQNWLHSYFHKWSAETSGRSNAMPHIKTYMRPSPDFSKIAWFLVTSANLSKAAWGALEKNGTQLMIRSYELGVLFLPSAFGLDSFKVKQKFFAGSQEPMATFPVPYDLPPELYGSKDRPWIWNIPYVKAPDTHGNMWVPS
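Here, a 5' biotin and 3' phosphotyrosine-FITC DNA oligonucleotide reports Tdp1 activity: intact substrate bridges AlphaScreen beads, while cleavage leaves a 3' phosphate and drops signal. All incubations at room temperature.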
IL-1B inflam inh – inflammasome signaling inhibition, IL-1 beta readout. THP-1 LPS/ATP IL-1B secretion, AlphaLISA, 16 h; stronger effect = lower value. actives 4.7% (n = 360,000). activity change, % at 57.5 µM; in the data active = activity change below about -50%; inconclusive = mostly about -30% to -49%; note: % is set by controls: 0 for no effect and ±100 for the full control effect
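Secreted IL-1B measured by AlphaLISA bead assay after 16 h compound exposure of THP-1 cells; compounds (final up to 57.5 uM) added 1 h before LPS (250 ng/mL) and ATP (1.25 mM) stimulation; lower signal means less secretion.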
TDP1 cell CPT – DT40-hTDP1 cell growth loss with CPT; Potency, µM (titrated, usually from 46.2 µM), inactives show at the highest dose activity change, negative = growth inhibition, hits mostly inhibitors; actives 12% (n = 420,000); chicken DT40 Tdp1-/-;hTDP1 cells + 20 nM CPT, ATP luminescence, 48 h; note: potency is the fitted concentration of half-maximal effect; % is set by controls: 0 for no effect and ±100 for the full control effect; nearly all actives have a fitted effect of over 55% in size
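Cell growth measured by CellTiter-Glo luminescence after a minimum 48 h, 37 C compound exposure with 20 nM CPT in Tdp1-knockout DT40 cells stably expressing hTDP1, seeded 400/well; qHTS titration format.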
* = called active by the depositor; ? = inconclusive; / = no result shown; [ ] = remark or other dose. Unless noted, calls come from the whole dose curve; as a rule, active = well fitted curve in the direction sought with a large enough effect; inconclusive = small, poorly fitted or top-dose-only effect, or another doubt; inactive = no such curve, though single readings can be large; an effect the other way counts as inactive or inconclusive.

SMILES	TGFb inhibitor	HepG2 viability	DT40 TDP1 no CPT	TDP1 block	IL-1B inflam inh	TDP1 cell CPT
CCn1c(=O)cc(SCC(=O)NCc2cccc(Cl)c2)c2ccccc21	?	-32%	9.2µM*	9%	/	?
CCN1C(=O)[C@H]2[C@@H](c3ccc(C)cc3)N3C(=O)N(c4ccc(C(F)(F)F)cc4)C(=O)[C@@]3(CC(C)C)[C@H]2C1=O	-1%	-1%	16µM*	/	2	?
CCc1ccc(CNc2nc3nc(C)c(Cc4ccccc4)c(=O)n3[nH]2)cc1	12%	5%	?	7%	/	?
CCOc1ccc(Nc2ccc([N+](=O)[O-])c3nonc23)cc1	?	-59%	23µM*	14%	13	?
O=C(N/N=C/c1ccccc1)c1ccc(N2CCCC2=O)cc1	?	-3%	-8%	/	-15	1%
O=C(NCC(=O)N1CCN(Cc2c(F)cccc2Cl)CC1)c1cccs1	-17%	3%	?	/	-14	-18%
COc1ccc2cc(CNCc3ccccc3C(F)(F)F)c(N3CCCC(CO)C3)nc2c1 (centres undefined)	/	/	-29%	/	/	-12%[9.04 µM]
CCCCn1nc2cc(C(=O)NCC3CC3)ccc2c1OCC	-14%	4%	-11%	-1%	-2	?
CCOC(=O)C1(CC2CC2)CCN(Cc2cn[nH]c2-c2ccccc2)CC1	7%	-2%	13%	0%	0	-13%
N#Cc1nc(NCC(F)F)c2ncn(-c3cc(F)cc(F)c3)c2n1	/	/	/	-1%	/	/
NC(=S)n1[nH]c(-c2ccc([N+](=O)[O-])cc2)c(N=Nc2ccc(O)cc2)c1=O	-15%	-38%	?	5%	5	?
O=[N+]([O-])c1cc(-c2nnc(Nc3ccc(O)cc3)c3ccccc23)ccc1N1CCOCC1	?	-9%	15µM*	5%	/	16µM*
CCN(CC(=O)N1CCN(c2ccccc2)CC1)S(=O)(=O)c1ccc(C)cc1	?	-3%	13µM*	3%	-9	?
CCN(C(=O)Cn1c(C(=O)OC)cc2oc3ccccc3c21)c1cccc(C)c1	?	-32%	18µM*	1%	/	12µM*
O=c1c2c3c(sc2nc2n1CCCCC2)CCCC3	-3%	-32%	-20%	-8%	-1	23µM*
Cc1ccc2nc(COc3ccccc3NC(=O)C(C)(C)C)cc(=O)n2c1	28%	0%	?	3%	/	?
COc1cccc2c(=O)c(C(=O)NCCc3ccccc3)c[nH]c12	-15%	-13%	?	/	3	8%
COc1ccc(OC)c(NC(=O)CCn2cccn2)c1	21%	0%	-18%	5%	/	0%
CC(C)(C)OC(=O)N/N=C/c1cc(N=Nc2ccccc2)ccc1O	?	-27%	?	11%	-11	?
Cc1ccc2c(Cl)c(C(=O)NCC(c3ccco3)N3CCCC3)sc2c1 (centres undefined)	0%	1%	?	9%	-7	18µM*
CC1CCN(C(=O)CCc2ccc(Oc3cc([N+](=O)[O-])cc([N+](=O)[O-])c3)cc2)CC1	?	-4%	?	7%	-57*	?
Cc1ccc(C(=O)Nc2cccc(C(=O)N3CCOCC3)c2)cc1	-26%	-16%	-1%	4%	4	-19%
COc1ccc(S(=O)(=O)NCC(c2ccco2)S(=O)(=O)c2cccs2)cc1C (centres undefined)	?	2%	?	5%	/	?
O=C(CN1C(=O)COc2ccc(Cl)cc21)Nc1cccc(C(=O)O)c1	7%	1%	-8%	5%	/	-6%
CC(=O)OCC(NC(=O)C(C)NC(=O)OC(C)(C)C)C1OC(n2cc(C)c(=O)[nH]c2=O)C(OC(C)=O)C1OC(C)=O (centres undefined)	-15%	-8%	/	10%	/	/
SMILES	TGFb inhibitor	HepG2 viability	DT40 TDP1 no CPT	TDP1 block	IL-1B inflam inh	TDP1 cell CPT
CO[C@H]1O[C@H](C)[C@@H](O)C[C@H]1NC(=O)OCc1ccccc1	2%	2%	4%	3%	-1	16%
COc1cc2[nH]cc(C(=O)NCc3ccccc3)c(=O)c2cc1OC	-12%	-17%	26µM*	2%	-16	?
O=C(CSc1nc2ccccc2c(=O)n1CC1CCCCC1)N1CCOCC1	?	-6%	?	6%	-24	?
Oc1ccc(NCc2ccccc2OCc2ccccc2Cl)cc1	/	-58%	5.2µM*	6%	/	15µM*
Cc1cc(/C=C(/C#N)C(=O)Nc2ccccc2)c(C)n1-c1cccnc1	0%	-4%	?	-4%	-60*	?
CCOc1ccccc1OCC(=O)OCC(=O)c1c(N)n(CC(C)C)c(=O)n(C)c1=O	?	-34%	18µM*	1%	6	?
COC(=O)c1c(-c2cccs2)csc1NC(=O)c1cc(OC)c(OC)c(OC)c1	7%	-19%	5.8µM*	-5%	/	9.2µM*
O=C(N/N=C/C=C\c1ccccc1[N+](=O)[O-])c1cc(-c2ccc3ccccc3c2)n[nH]1	13µM*	8.9µM*	18µM*	/	-1	?
COc1cc(C2C(=O)N(C3CCCCC3)CC(=O)N2Cc2ccc(C)cc2)ccc1OC(C)C (centres undefined)	11%	-3%	?	5%	/	?
O=C(C1CCCN(S(=O)(=O)c2ccccc2[N+](=O)[O-])C1)N1CCN(c2ccccc2)CC1 (centres undefined)	-16%	0%	?	-1%	-16	-21%
Cc1cc(N2CCN(C)CC2)nc2ccc(NC(=S)NCCCN3CCc4ccccc4C3)cc12	-6%	-23%	?	5%	-92*	?
O=C1Nc2c(Cl)cc(Cl)cc2C1=O	?	-55%	10µM*	/	-93*	7.3µM*
O=C(NCC(O)c1ccc([N+](=O)[O-])cc1)Nc1ccccc1 (centres undefined)	4%	-1%	-1%	/	12	-21%
CCCCCOc1ccc(OC(=O)c2ccncc2)cc1	-3%	6%	13µM*	-2%	23	12µM*
